Screening data as filed in PubChem.
The list is not random: actives were taken first. Their share in the collection is about 12%.
Sm TGR inh: inhibitors of Schistosoma mansoni thioredoxin glutathione reductase | Q962Y6 | purified TGR, DTNB reduction, TNB absorbance 405 nm | Potency, µM (series often up to 114 µM), actives largely listed as inhibitors | 360,000 compounds, 3% hits | AID 485364; further: nearly all actives have a fitted effect of over 60% in size
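TGR 20 nM + NADPH 100 uM (dispensed conc.), cpd preinc 15 min RT; start with NADPH (500 uM addition) then DTNB (15 mM addition). Kinetic TNB absorbance, 405 nm filter. Four-parameter Hill fit across titration.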
SARS PLP yeast: SARS-CoV PLP inhibition in yeast; S. cerevisiae expressing SARS-CoV PLpro, growth rescue; Potency, µM (titrated, usually from 32.9 µM), actives largely listed as activators; 330,000 compounds, 0.19% hits; AID 485353; calls by dose curve; further: nearly all actives have a fitted effect of over 55% in size
Pf growth 48h: P. falciparum growth inhibition at 48 hours (one generation); P. falciparum luciferase growth in erythrocytes, 48 h; Potency, µM (doses to about 28.7 µM), usual class: inhibitors; 310,000 compounds, 5.9% hits
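In quantitative HTS format, infected erythrocytes bearing luciferase-reporter parasites were treated for a single generation at 37 C. Luminescence after adding detection reagent served as the growth measure.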
Pf growth 96h: inhibits malaria parasite growth, 96 h; P. falciparum luciferase reporter growth, 96 h; Potency, µM (titrated, usually from 28.7 µM), actives largely listed as inhibitors; 320,000 compounds, 6.9% hits; AID 504834
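P. falciparum expressing integrated firefly luciferase, in erythrocytes at 2% hematocrit, 0.05% parasitemia, incubated with compounds 96 h at 37 C, 5% CO2. Growth inhibition read as loss of luminescence; two-generation exposure targets delayed-death apicoplast inhibitors.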
Hits are given with their value; . = inactive; ? = inconclusive; / = no result given; [ ] = another dose, or the depositor's remark. Unless noted, the call rests on the fitted dose curve; in most records, active means well fitted curve in the direction sought with a large enough effect; inconclusive means small, poorly fitted or top-dose-only effect, or another doubt; inactive means no such curve, though single readings can be large; an effect the other way counts as inactive or inconclusive.

SMILES	Sm TGR inh	SARS PLP yeast	Pf growth 48h	Pf growth 96h
CCc1cc(=O)oc2c(C)c(OCC(=O)N3CCC(C(=O)O)CC3)ccc12	.	.	.	.
CN(Cc1ccccc1)C(=O)CSc1nc2ccccc2n1Cc1ccccc1F	.	/	/	/
COc1ccc(C(=O)O)cc1S(=O)(=O)NCc1ccccn1	.	.	.[0.00184 µM]	?
CCCn1c(=N)c(C(=O)NC2CCCCC2)cc2c(=O)n3cc(C)ccc3nc21	.	/	/	/
CN(c1ccc(C(=O)NCCCn2ccnc2)cc1)S(C)(=O)=O	.	.	.	.
CCOC(=O)C1(C)C=C(Nc2ccc(C)cc2)C(=O)N1c1ccccc1 (centres undefined)	.	/	/	/
Cc1ccc(-c2nc(CS(=O)CC(=O)NC3CCC(C)CC3)c(C)o2)cc1 (centres undefined)	14µM	.	/	?
COc1ccc(C2CC(=O)Oc3c(C(CCN4CCCCC4)c4ccc(N(C)C)cc4)c(OC)cc(OC)c32)cc1 (centres undefined)	.	.	?	9.3µM
Cc1ccc(CN(C(=O)c2ccc(Cl)c([N+](=O)[O-])c2)C2CCS(=O)(=O)C2)o1 (centres undefined)	.	.	.	.
COc1ccccc1CN1C[C@@H]2C[C@@H](c3ccc(C)cc3)N3CCC[C@@]23C1=O	.	.	?	?
CN(C(=O)COC(=O)C1=COCCO1)c1c(N)n(Cc2ccccc2)c(=O)[nH]c1=O	.	.	.	.
Cc1ccc(C)c(-c2cc(C(=O)Nc3cccnc3)c3ccccc3n2)c1	.	.	12µM	2.1µM
Nc1cc(N)nc(SCC(=O)NCc2ccc3c(c2)OCO3)n1	/	.	/	/
N=c1ccn(Cc2ccccc2Cl)cc1	.	.	4.65µM	/
O=C(O)CCc1ccc(-c2ccccc2)n1CC(=O)Nc1cccc(C(F)(F)F)c1	.	.	.	?
CC1=C(C(=O)Nc2cccnc2)C(c2ccccc2)n2nc(-c3ccc(O)cc3)nc2N1 (centres undefined)	.	/	/	/
CC(NC(=O)c1ccccc1NC(=O)CN1CCc2ccccc2C1)c1ccccc1 (centres undefined)	.	.	?	13.1µM
Cc1ccc(S(=O)(=O)N(C)C)cc1NC(=O)c1cncc(Br)c1	.	.	13µM	13µM
O=C(c1ccc(Br)o1)N1N=C(c2ccc(Cl)cc2)CC1c1ccco1 (centres undefined)	44.7µM	.	?	9.28µM
O=C(NCc1ccco1)C(c1ccncc1)N(CCC1=CCCCC1)C(=O)Cn1nnc2ccccc21 (centres undefined)	45µM	.	?	/
Cc1nc2sccn2c(=O)c1S(=O)(=O)Nc1ccc(N2CCOCC2)c(Cl)c1	.	.	.	?
CCOC(=O)CSc1nnc(NC(=O)c2cccc([N+](=O)[O-])c2)s1	.	.	.	12µM
CCc1ccc(NC(=O)CC2C(=O)N(c3cccc(C)c3)C(=O)N2Cc2cccs2)cc1 (centres undefined)	.	/	/	/
Cc1ccc(S(=O)(=O)N(Cc2cc3cc4c(cc3[nH]c2=O)OCCO4)CC2CCCO2)cc1 (centres undefined)	.	.	.	.
CC1=Nc2ccccc2N=C(NC(=O)CSC(=S)N2CCCCC2)C1c1ccccc1 (centres undefined)	.	.	13µM	?
SMILES	Sm TGR inh	SARS PLP yeast	Pf growth 48h	Pf growth 96h
CCN(CC)C(=O)c1oc2ccc(S(=O)(=O)N3CC(C)CC(C)C3)cc2c1C (centres undefined)	.	.	?	.
O=C(COC(=O)c1ccc(S(=O)(=O)NCc2ccco2)cc1)NCCC1=CCCCC1	44.7µM	.	.	/
COc1cccc(-c2nnc3n2N=C(C(C)(C)C)CS3)c1	.	.	?	13.1µM
CC1CC(=O)Nc2ccccc2N1S(=O)(=O)c1ccc(F)cc1F (centres undefined)	.	.	2.33µM	?
O=C(/C=C/c1ccco1)Nc1ccc2nn(-c3ccccc3)nc2c1	32µM	.	.	.
CC1(c2ccc3ccccc3c2)NC(=O)N(CC(=O)NCC(C)(C)N2CCOCC2)C1=O (centres undefined)	.	.	.	.
Fc1cccc(-c2cc3nc4c(c(N5CCOCC5)n3n2)CCCC4)c1	.	.	8.3µM	?
Cc1[nH]n(-c2ccccc2)c(=O)c1/C=N/NC(=O)COc1ccccc1[N+](=O)[O-]	.	14.1µM	?	?
CC(C)OP(=O)(c1ccc(N(C)C)cc1)C(O)c1ccc(N(C)C)cc1 (centres undefined)	.	.	.	.
CCC(C)c1ccc2oc(-c3ccc(NC(=O)c4ncn[nH]4)cc3)nc2c1 (centres undefined)	.	.	?	/
CCCCc1ncc(CN2CCCC(C(=O)c3ccc(SC)cc3)C2)[nH]1 (centres undefined)	/	.	9.3µM	.[5.75 µM]
O=C(NCc1ccco1)c1ccccc1NC(=O)C1CC(=O)N(c2ccc(Cl)cc2)C1 (centres undefined)	.	.	.	7.38µM
CCC(C)NCC(=O)Nc1ccc(-c2nc3cc(NC(=O)CNC(C)CC)ccc3o2)cc1 (centres undefined)	.	.	?	.
CCOC(=O)/C(C#N)=N/Nc1ccc(S(=O)(=O)N2CCc3ccccc32)cc1	.	.	13µM	12µM
COc1ccc(C2=CC(=O)C[C@H](c3ccc(OC)cc3)C2)cc1	.	.	.	.
Nc1cc(-c2ccccc2)ccc1O	.	?	?	11.7µM
CCCc1cnc2c(c1SCc1ccc(C(F)(F)F)cc1)c(=O)n(C)c(=O)n2C	.	/	/	/
Cc1cccc(N=C2NC(=O)/C(=C/c3cccs3)S2)c1	.	.	.	.
COc1ccc(S(=O)(=O)NCCC(=O)NC(C)c2ccccc2)cc1 (centres undefined)	.	.	.	7.38µM
CCC1CCCCN1CCCNC(=O)C1CCCN(c2ncnc3c2nc2n3CCCCC2)C1 (centres undefined)	.	.	?	.
CCOc1ccc(C(C)=O)cc1COC(=O)CCc1cc(OC)c(OC)c(OC)c1	.	.	?	8.3µM
COc1ccc(C2CC(C(F)(F)F)n3nc(CO)c(Cl)c3N2)cc1OC (centres undefined)	.	.	.	7.38µM
Cc1cccc(N2CCN(C(=O)CCCSc3nc4ccccc4[nH]3)CC2)c1C	.	.	?	9.3µM
CC(C)[C@H](CO)N(Cc1cccc(F)c1)c1nc(Nc2cccc(Cl)c2)c2ncn(C(C)C)c2n1	.	.	11.7µM	?
COc1cc(NC(=O)C(C)Oc2ccccc2)ccc1NC(=O)COc1ccccc1 (centres undefined)	.	.	?	.
SMILES	Sm TGR inh	SARS PLP yeast	Pf growth 48h	Pf growth 96h
O=C(O)CCN1C(=O)/C(=C\c2ccncc2)SC1=S	.	.	?	.
O=C(CC1Oc2ccccc2NC1=O)NC1CCCC1 (centres undefined)	.	.	/	.
CCCCc1nc(N2CCOCC2)c(C#N)c2c1COC(C)(C)C2	.	.	6.57µM	9.28µM
CC(=O)N1CCc2cc(S(=O)(=O)NC(CC(C)C)C(=O)NCCc3ccccc3)ccc21 (centres undefined)	.	/	/	/
O=C(Cn1cnc(S(=O)(=O)N2CCCC2)c1)Nc1cccc(Br)c1	.	.	.	12µM
COc1cccc(OCc2cc(C(=O)NCC3CCCCC3)no2)c1	.	.	.	12µM
Cc1occc1-c1nnc(SCC(=O)N2CCN(c3ccccc3F)CC2)n1C	.	.	.	3.7µM
CN1C(=O)C(O)(CC(=O)c2cccnc2)c2ccccc21 (centres undefined)	.	.	.	?
CCc1ccccc1NC(=O)c1ccc(S(=O)(=O)N2CCCC2)cc1	.	.	.	.
Cc1ccc(S(=O)(=O)c2cc3ccccc3oc2=O)cc1	.	.	.	.
COc1ccc2c(CNCCc3cccs3)c(C(=O)O)n(Cc3ccccc3)c2c1	.	/	/	/
CCN1CCN(C(=O)C2CCCN(c3ncnc4c3nc3n4CCCCC3)C2)CC1 (centres undefined)	.	.	?	10.4µM
Cc1[nH][nH]c(=O)c1C(c1ccc(N(C)C)c(Br)c1)c1c(C)[nH][nH]c1=O	.	.	.	?
Cc1ccccc1NC(=O)NCCCN1CCCC1	.	.	/	2.33µM
CC(C(=O)O)N1C(=O)/C(=C/C=C/c2ccco2)SC1=S (centres undefined)	7.1µM	.	.	.
